Activity calls are given as the source filed them.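 Rule for the calls, unless noted: active = fluorescence slope after compound addition differing from the mean of all tested samples at 99.7% confidence, mostly higher but some lower; inactive = the rest.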
Columns and labels:
[1] = inhibitors of TNFa-induced NFkB p65 translocation, primary screen, imaging, HUVEC, MLSMR starter and 10KST1 sets (AID 438;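 active = inhibition above 20% together with a positive visual image hit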;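 note: compound added about 3h40 before a 20 min TNFalpha stimulation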;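 for inhibition: signal is the nuclear over cytoplasmic p65 intensity ratio per well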); conditions: HUVEC TNFa-induced p65 nuclear translocation; cell count: measured here: nuclei count (cytotoxicity indicator), at 2.08 µM; inhibition: at 2 µM, stronger effect = higher value, 0% TNFa-plus-vehicle, 100% no-TNFa wells
[2] = reduction of polyQ htt aggregates in cells – imaging, exon1htt(103Q)mCFP cells, high-content imaging, primary screen (AID 483;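 active = visual image review flags a hit and inhibition of aggregation exceeds 20%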;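 note: compound exposure lasted 3 days before fixation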;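 for nuclei count: percent of the per-plate median nuclei count of sample wells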); conditions: exon1htt(103Q)mCFP cell line, aggregate imaging, at 2 µM; inhibition of aggregation: stronger effect = higher value; nuclei count: measured here: cell count, toxicity
[3] = endothelial E-selectin expression blockers – imaging, HUVEC, immunofluorescence, MLSMR starter and 10KST1 sets, primary screen (AID 487;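 active = visually confirmed hit in the image check and inhibition above 20%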;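 for inhibition: signal is fraction of cell area covered by stained E-selectin grains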;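 for nuclei count: 100% = median nuclei count of all wells on the same plate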); conditions: HUVEC TNFalpha-induced E-selectin immunofluorescence imaging, at 2 µM; inhibition: stronger effect = higher value; nuclei count: measured here: cell number, toxicity
[4] = molecular target: Voltage-gated potassium channel subunit beta-2 (Rattus norvegicus) (UniProt P62483); test: inhibitors of rat Kvbeta2 reductase activity – biochemical, NADPH fluorescence, primary screen (AID 622;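 active = fluorescence slope higher than the sample average by over 3 SD, cut at about -0.22 in these data, passing the limit was not always enough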;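 note: slope of raw intensity against log time taken from 70 to 1610 s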); conditions: recombinant KvBeta, 4-cyanobenzaldehyde reduction, at 10 µM, stronger effect = higher value
[5] = molecular target: Voltage-gated potassium channel subunit beta-2 (Rattus norvegicus) (UniProt P62483); test: enhancers of rat Kvbeta2 NADPH turnover – biochemical, NADPH fluorescence, primary screen (AID 623;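 active = NADPH fluorescence slope more negative than the mean of all samples by about 3 SD, 99.7% confidence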;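 note: fluorescence intensity change per second fitted from 20 to 320 s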); conditions: Recombinant KvBeta, NADPH fluorescence decrease slope, 10 min; at 10 µM; stronger effect = lower value
[6] = molecular target: Muscarinic acetylcholine receptor M4 (Homo sapiens) (UniProt P08173); test: M4-linked GIRK flux change, two-sided – cell-based, HEK293 M4/GIRK, thallium flux, BTC-AM, M4 allosteric agonist project, primary screen (AID 625); conditions: at 10 µM, actives lie on both sides;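 note: thallium influx through GIRK channels coupled to M4 in HEK293 cells with BTC-AM dye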
[7] = blockers of RIG-like receptor reporter activation – cell-based, Sendai virus stimulus, luciferase, 10K MLSCN set, TLR/RLR signaling modifier project, primary screen (AID 602276;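 active = inhibition at or above 50% at 10 µM; inactive = inhibition below 50%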;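 note: firefly luciferase from ISG56 promoter only with Renilla not read in this screen; 0% = Sendai virus plus DMSO and 100% = medium plus DMSO without virus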); conditions: HEK293 RL24 IRF3 luciferase reporter, at 10 µM, stronger effect = higher value
[8] = TLR3 IRF3 reporter activation blockers – cell-based, poly I:C stimulus, luciferase, 10K MLSCN set, primary screen (AID 602277;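 active = inhibition of the reporter signal at or above 50%; inactive = inhibition below 50%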); conditions: HEK293-TLR3 RL24 IRF3 luciferase reporter, at 10 µM, stronger effect = higher value

Voltage-gated potassium channel subunit beta-2 (Rattus norvegicus), sequence (P62483 whole entry, looked up): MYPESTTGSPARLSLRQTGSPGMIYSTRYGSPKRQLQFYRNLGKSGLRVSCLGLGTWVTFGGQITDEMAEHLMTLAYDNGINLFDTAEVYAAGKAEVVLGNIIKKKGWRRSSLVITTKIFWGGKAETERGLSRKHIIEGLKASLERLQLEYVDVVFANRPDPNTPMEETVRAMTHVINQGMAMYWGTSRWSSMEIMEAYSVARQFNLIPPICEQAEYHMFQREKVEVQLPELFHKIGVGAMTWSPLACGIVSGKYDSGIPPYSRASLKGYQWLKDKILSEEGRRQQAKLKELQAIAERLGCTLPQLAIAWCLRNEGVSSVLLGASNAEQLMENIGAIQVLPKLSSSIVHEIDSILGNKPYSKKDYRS
Muscarinic acetylcholine receptor M4 (Homo sapiens), sequence (P08173 whole entry, looked up): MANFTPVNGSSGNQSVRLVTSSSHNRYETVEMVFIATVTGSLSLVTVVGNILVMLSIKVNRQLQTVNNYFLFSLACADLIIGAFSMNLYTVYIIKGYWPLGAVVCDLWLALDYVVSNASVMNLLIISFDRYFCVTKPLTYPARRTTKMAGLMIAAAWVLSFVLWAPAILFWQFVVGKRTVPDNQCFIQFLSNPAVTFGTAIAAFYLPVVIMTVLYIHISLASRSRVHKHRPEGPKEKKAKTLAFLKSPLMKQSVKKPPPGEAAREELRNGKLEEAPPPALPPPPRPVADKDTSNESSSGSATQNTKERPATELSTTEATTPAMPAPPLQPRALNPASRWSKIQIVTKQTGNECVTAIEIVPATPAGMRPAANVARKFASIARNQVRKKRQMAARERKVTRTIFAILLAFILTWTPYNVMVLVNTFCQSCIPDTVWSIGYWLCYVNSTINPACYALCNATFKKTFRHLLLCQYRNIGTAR

| SMILES | cell count [1] | inhibition [1] | inhibition of aggregation [2] | nuclei count [2] | inhibition [3] | nuclei count [3] | fluorescence slope [4] | NADPH fluorescence slope [5] | fluorescence slope [6] | inhibition [7] | inhibition [8] |
| --- | --- | --- | --- | --- | --- | --- | --- | --- | --- | --- | --- |
| CN(C)c1ccc(CNC2CC(C)(C)NC(C)(C)C2)cc1 | 334 | 2.4% (inactive) | -12.5% (inactive) | 106% | 20.8% (inactive) | 91.1% | -0.584 (inactive) | -4.8e-05 (inactive) | 0.00412 (inactive) | -0.582% (inactive) | 16.7% (inactive) |
| S=c1[nH]nc(COc2ccccc2)n1C1CCCCC1 | 552 | 8% (inactive) | 18.7% (inactive) | 91.7% | 48.2% (inactive) | 105% | -0.553 (inactive) | -3e-06 (inactive) | 0.0103 (inactive) | -4.8% (inactive) | 10.9% (inactive) |
| O=C1CC(N2CCC(C(=O)N3CCCCC3)CC2)C(=O)N1 (centres undefined) | 349 | 4% (inactive) | 10.7% (inactive) | 115% | -37.4% (inactive) | 148% | -0.554 (inactive) | -3.8e-05 (inactive) | 0.00558 (inactive) | 19.9% (inactive) | 16.2% (inactive) |
| COc1ccc(-c2[nH]nc3c2C(c2ccccc2OC(=O)N2CCOCC2)C(C#N)=C(N)O3)cc1 (centres undefined) | 663 | -15.1% (inactive) | -9.9% (inactive) | 104% | -15.6% (inactive) | 104% | -0.574 (inactive) | -3.5e-05 (inactive) | 0.00609 (inactive) | 25.8% (inactive) | 19% (inactive) |
| CCCc1nc2ccccc2c2nc(N)nn12 | 435 | 7.7% (inactive) | 13.1% (inactive) | 82.1% | 21.4% (inactive) | 101% | -0.458 (inactive) | 3.4e-05 (inactive) | 0.00513 (inactive) | 13.7% (inactive) | 12.1% (inactive) |
| CC(=O)Nc1cccc(-c2nnc(-c3ccccc3)o2)c1 | 378 | 0.4% (inactive) | 4.1% (inactive) | 105% | -93.4% (inactive) | 136% | -0.582 (inactive) | -3e-05 (inactive) | 0.00721 (inactive) | -35.6% (inactive) | -134% (inactive) |
| O=c1c2c(nc3nc(COc4ccccc4)[nH]n13)CCC2 | 305 | 5.6% (inactive) | 19.9% (inactive) | 100% | -89.8% (inactive) | 102% | -0.539 (inactive) | -9.7e-06 (inactive) | 0.00436 (inactive) | 15.2% (inactive) | 18% (inactive) |
| CC(C(=O)NC1CCCCCC1)N(c1ccccc1)S(C)(=O)=O (centres undefined) | 370 | 1.9% (inactive) | 4.5% (inactive) | 108% | -7.4% (inactive) | 97% | -0.548 (inactive) | -0.000126 (inactive) | 0.00352 (inactive) | 15.7% (inactive) | 3.26% (inactive) |
| O=C(NCc1ccco1)c1cc2n(n1)C(C(F)(F)F)CC(c1ccc(F)cc1)N2 (centres undefined) | 405 | 6.5% (inactive) | -12.7% (inactive) | 109% | 8.6% (inactive) | 103% | -0.557 (inactive) | -7.3e-06 (inactive) | 0.00537 (inactive) | 3.11% (inactive) | 12.1% (inactive) |
| Cn1c(=O)[nH]c(=O)c2c1nc(N1CCNCC1)n2Cc1cccc2ccccc12 | 387 | 1.1% (inactive) | 13.1% (inactive) | 99.6% | -83.1% (inactive) | 106% | -0.59 (inactive) | -5.5e-05 (inactive) | 0.00615 (inactive) | 13.2% (inactive) | 28.8% (inactive) |
| CN(CC(O)COCc1cccs1)C1CCCCC1 (centres undefined) | 305 | 10.6% (inactive) | 1.5% (inactive) | 95.2% | -5.5% (inactive) | 105% | -0.448 (inactive) | -4.5e-05 (inactive) | 0.00729 (inactive) | 11.7% (inactive) | 17.5% (inactive) |
| O=C(O)C1C2CCC(O2)C1C(=O)Nc1cccc(F)c1 (centres undefined) | 596 | -2% (inactive) | -0.8% (inactive) | 109% | -56.8% (inactive) | 104% | -0.435 (inactive) | -3.5e-06 (inactive) | 0.00527 (inactive) | 20.3% (inactive) | 19.5% (inactive) |
| COCCCn1c(SCC(=O)N2CCc3ccccc32)nnc1-c1ccoc1C | 238 | -3.2% (inactive) | 2.7% (inactive) | 56.1% | 42.5% (inactive) | 56.1% | -0.548 (inactive) | -5.6e-05 (inactive) | 0.00429 (inactive) | 20.2% (inactive) | 19.6% (inactive) |
| CC(=O)N(c1ccc(N(C(C)=O)S(=O)(=O)c2cccs2)cc1)S(=O)(=O)c1cccs1 | 458 | 1.3% (inactive) | 11.2% (inactive) | 99.2% | -45.8% (inactive) | 99.4% | -0.472 (inactive) | -0.000256 (inactive) | 0.00408 (inactive) | 4.25% (inactive) | 7.23% (inactive) |

— PubChem BioAssay
